High-throughput results deposited in PubChem by several laboratories.
MPTP block – inhibitors of mitochondrial permeability transition pore. isolated mouse mitochondria, Ca2+ swelling absorbance, 30 min. 360,000 tested, 1.4% active. AID 602449. inhibition, % at 10 µM;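 active = inhibition of 50% or more, scaled per plate between neutral and stimulator controls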
Beta cell apopt – beta cell apoptosis inhibition | protection from apoptosis, % (no concentration beside the values) | INS-1E cytokine-induced death, ATP luminescence, 48 h; percent of positive-control rescue, neutral wells zero | 300,000 tested, 0.8% active | AID 435005;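 active = Every replicate reaches about 75%, or at least half do and their mean reaches it too, limit read from the data; inconclusive = At least half of replicates reach the limit but their mean does not; inactive = Under half of replicates reach the limit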;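 note: higher means more ATP so stronger rescue from cytokine killing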
Calb FLC – C. albicans growth modulation with fluconazole. 300,000 tested, 0.57% active. C. albicans CaCi-2 (fluconazole-resistant clinical isolate) + fluconazole, Alamar Blue growth, 48 h. AID 1979. growth inhibition, % (no concentration beside the values);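 active = growth inhibition above about 58% in most replicates, limit read from the data, passing the limit was not always enough; inconclusive = exactly half the replicates above a set limit; inactive = most replicates below a set limit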;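 note: all wells also contain fluconazole at 8 µg/ml as a sub-toxic cotreatment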
CSC inhib – blocks cancer stem cells; inhibition, % at 7.5 µM; cancer stem cell-like cells viability, luminescence; AID 2717; 300,000 tested, 1.1% active; in the data active = inhibition above about 75%; inconclusive = no clear call, values can overlap the other calls; tested in HMLE shEcad cells
Mdm2 MdmX PPI – disrupts the human Mdm2-MdmX interaction | O15151+Q00987 | SaOS-2 split-luciferase Mdm2/MdmX complementation, luminescence | inhibition, % at 8 µM | 330,000 tested, 3% active | AID 485346;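 active = inhibition of at least 50% at 8 µM in the primary screen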
Target sequence (O15151 whole entry, looked up): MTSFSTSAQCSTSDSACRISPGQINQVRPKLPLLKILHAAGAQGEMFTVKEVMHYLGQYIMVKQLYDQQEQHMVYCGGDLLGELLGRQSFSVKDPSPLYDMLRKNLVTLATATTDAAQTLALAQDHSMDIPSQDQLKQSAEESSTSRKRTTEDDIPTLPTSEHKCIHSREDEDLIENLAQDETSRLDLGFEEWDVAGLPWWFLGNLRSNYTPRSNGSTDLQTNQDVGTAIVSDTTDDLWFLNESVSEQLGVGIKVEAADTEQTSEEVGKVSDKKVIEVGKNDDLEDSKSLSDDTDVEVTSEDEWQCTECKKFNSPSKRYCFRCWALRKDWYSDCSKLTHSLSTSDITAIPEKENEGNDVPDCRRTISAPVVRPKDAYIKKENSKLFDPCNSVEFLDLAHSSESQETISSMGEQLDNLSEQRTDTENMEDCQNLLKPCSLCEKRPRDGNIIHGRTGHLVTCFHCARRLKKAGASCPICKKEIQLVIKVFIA
Target sequence (Q00987 whole entry, looked up): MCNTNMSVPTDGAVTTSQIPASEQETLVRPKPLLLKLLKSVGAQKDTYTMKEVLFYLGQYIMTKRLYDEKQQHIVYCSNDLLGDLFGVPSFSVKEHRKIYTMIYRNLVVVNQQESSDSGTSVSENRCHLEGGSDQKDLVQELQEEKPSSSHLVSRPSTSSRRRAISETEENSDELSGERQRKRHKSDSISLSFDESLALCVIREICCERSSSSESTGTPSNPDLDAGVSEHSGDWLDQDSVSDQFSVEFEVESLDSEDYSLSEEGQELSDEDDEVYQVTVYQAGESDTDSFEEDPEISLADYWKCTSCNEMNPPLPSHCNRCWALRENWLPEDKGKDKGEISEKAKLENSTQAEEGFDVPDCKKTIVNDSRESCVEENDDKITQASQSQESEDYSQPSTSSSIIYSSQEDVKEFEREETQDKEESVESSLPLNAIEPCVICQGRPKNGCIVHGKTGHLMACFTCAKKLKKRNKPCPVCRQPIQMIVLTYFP
MPTP counter – Rhodamine 123 counter-screen of mitochondrial pore hits; shares compounds with MPTP block; isolated mitochondria, membrane potential, Rhodamine 123 fluorescence; inhibition, % at 10 µM; 5,000 tested, 78% active; AID 624504; in the data active = inhibition above about 22%
MPTP abs DR – MPTP inhibition, dose response swelling confirmation. shares compounds with MPTP block. isolated mitochondria swelling, absorbance. AID 651561. 780 tested, 58% active. IC50, µM; in the data active = IC50 below about 20 µM
MPTP cs DR – MPTP inhibitor counter-screen activity, dose response. IC50, µM. isolated mitochondria counterscreen, fluorescence read-out. 780 tested, 49% active. AID 651564. shares compounds with MPTP block; in the data active = IC50 below about 80 µM
Each line names hits and unclear results; the compound was inactive in the other large screens (follow-up assays come after a bar, where shown). Shown are actives, neighbours in structure and some others; about 4.8% of the full set was active somewhere.

CC(=O)c1c(C)[nH]c(C(=O)Nc2cccc(C(F)(F)F)c2)c1C	MPTP block 70 | MPTP counter 86
CCCCNC(=O)C1(C)CCCCN1C(=O)c1ccc2ccccc2n1 (stereo not given)	none (no result: Beta cell apopt, Calb FLC, CSC inhib, Mdm2 MdmX PPI)
O=C(O)COc1ccc(/C=N/NC(=O)c2cccc3ccccc23)cc1	none
NS(=O)(=O)c1ccc(NC(=S)Nc2cc(Cl)c(Cl)cc2Cl)cc1	MPTP block 88 | MPTP counter 92
Cc1cc(OCC(=O)N2CCC(C(=O)O)CC2)c2c(C)c(C)c(=O)oc2c1	none
O=[N+]([O-])c1ccc2nc(-c3ccc(Cl)cc3)n(OCc3ccccc3)c2c1	MPTP block 89 | MPTP counter 94
CN(Cc1ccc(Cl)cc1)C(=O)COC(=O)CSc1ccc([N+](=O)[O-])cc1	none (no result: Calb FLC, CSC inhib)
O=C(CC1NCCc2ccccc21)Nc1ccc(Cl)cc1 (stereo not given)	MPTP block 61.1 | MPTP counter inactive | MPTP abs DR 9.11 | MPTP cs DR inactive
Cc1cccc(NC(=O)c2ccc(F)c(S(=O)(=O)NCc3ccco3)c2)c1	none
Cc1cccc(S(=O)(=O)C(C#N)c2nc3ccccc3nc2N2CC(C)OC(C)C2)c1 (stereo not given)	MPTP block 56 | MPTP counter 71
Cc1ccc(Cc2c(-c3ccc(F)cc3)nc3c(C)cc(Br)cn23)cc1	none (no result: Beta cell apopt, Calb FLC, CSC inhib, Mdm2 MdmX PPI)
CC1(C)C(=O)Nc2ccccc2N1C(=O)CSc1nc(-c2ccccc2)cs1	MPTP block 98 (no result: Beta cell apopt, CSC inhib) | MPTP counter 70
O=C(NCc1ccccc1)C(c1ccc(-c2ccccc2)cc1)N1CCN(C(=O)C2CCCO2)CC1 (stereo not given)	none (no result: Beta cell apopt, Calb FLC, CSC inhib, Mdm2 MdmX PPI)
Oc1ccc(C[C@@H]2CNCCN2CCc2cc(C(F)(F)F)cc(C(F)(F)F)c2)cc1	MPTP block 94.0 | MPTP counter inactive | MPTP abs DR 4.26 | MPTP cs DR inactive
COc1cc(CNCCc2ccc(S(N)(=O)=O)cc2)ccc1OCC(=O)NC1CCCCC1	none
CCN(CC)c1ccc(N=Cc2ccc(N(CC)CC)cc2O)cc1	MPTP block 77, Calb FLC 78 | MPTP counter inactive
CC(Cc1cccs1)NC(=O)Nc1cccc(Cl)c1 (stereo not given)	MPTP block 87 | MPTP counter 86
S=C(NCc1cccs1)Nc1ccc(Br)cc1Cl	MPTP block 75 | MPTP counter 79
O=C(Nc1ccccn1)c1ccc(CN(c2ccccc2)S(=O)(=O)c2ccccc2)cc1	none (no result: Beta cell apopt)
c1ccc2c(c1)oc1c(N3CCOCC3)ncnc12	none
COc1ccc(S(=O)(=O)Nc2ccc3c(c2)OCCO3)cc1Cl	none
O=c1c(Sc2ccccc2)c(C(F)(F)F)[nH]n1-c1ccccc1	MPTP block 70, Calb FLC inconclusive | MPTP counter 89
Cc1cc(=O)[nH]c2c1cnn2Cc1ccccc1	none
CCOc1ccc2nc(SCC(=O)Nc3ccc4c(c3)OCO4)sc2c1	MPTP block 75.3 | MPTP counter 69.0
S=C(NCCCc1ccccc1)Nc1ccc(Cl)cc1	MPTP block 97 | MPTP counter 91
FC(F)(F)c1cccc(CNC(=S)Nc2ccccc2)c1	MPTP block 82 | MPTP counter 95
Cc1nnsc1C(=O)N/N=C/c1ccccc1	none
C[C@H]1c2cccc(O)c2C(O)=C2C(=O)C3(O)C(O)=C(C(N)=O)C(=O)[C@@H](N(C)C)[C@@H]3[C@@H](O)[C@@H]21 (stereo not given in full)	MPTP block 85 (no result: Calb FLC) | MPTP counter inactive
COC(=O)C[C@H]1C=C[C@@H](NC(=O)NC2CCCCC2)[C@@H](CO)O1	none (no result: Beta cell apopt, Calb FLC, CSC inhib, Mdm2 MdmX PPI)
Nc1nc(N2CCN(C/C=C/c3ccccc3)CC2)nc2ccccc12	MPTP block 63 (no result: Beta cell apopt, Calb FLC) | MPTP counter inactive | MPTP abs DR inactive | MPTP cs DR 59
C[C@H](NC(=O)[C@@H]1CCCN1C(=O)[C@@H]1CCCN1C(=O)c1cccs1)c1ccccc1	none (no result: Beta cell apopt, Calb FLC, CSC inhib, Mdm2 MdmX PPI)
C=CCNCCOCCOc1ccc(Cl)cc1C(C)(C)C	MPTP block 92 | MPTP counter inactive | MPTP abs DR 11 | MPTP cs DR inactive
CCOc1ccc(NS(=O)(=O)c2cc(C(=O)N3CCCC3)ccc2Cl)cc1	none
Cc1cc(C)c(C#N)c(SCCS(=O)(=O)c2ccc(C(C)(C)C)cc2)n1	MPTP block 61 | MPTP counter 20
c1ccc(CNc2nc(-c3cccs3)nc3ccccc23)cc1	MPTP block 51 (no result: Beta cell apopt, CSC inhib, Mdm2 MdmX PPI) | MPTP counter 58
CC(C)CC(=O)/C=C/n1c(=S)oc2ccccc21	none (no result: Mdm2 MdmX PPI)
CC[n+]1c(/C=C/c2ccc(OC)c(OC)c2)ccc2ccccc21	none
O=C(NCc1ccc(F)cc1F)[C@@H]1CCCN1C(=O)[C@@H]1CCCN1C(=O)c1ccccc1	none (no result: Beta cell apopt, Calb FLC, CSC inhib, Mdm2 MdmX PPI)
Cc1cccc(OCC(=O)Nc2ccc3c(C)cc(=O)oc3c2)c1	none
C=C1c2cccc(O)c2C(O)=C2C(=O)[C@]3(O)C(O)=C(C(N)=O)C(=O)[C@@H](N(C)C)[C@@H]3[C@@H](O)[C@H]12	none
c1ccc(CNc2nc(NCCOc3ccccc3)c3sccc3n2)cc1	none (no result: Beta cell apopt, Calb FLC, CSC inhib, Mdm2 MdmX PPI)
CCOc1cc(NC(=S)Nc2ccc(Cl)cc2)c(OCC)cc1NC(C)=O	MPTP block 73 | MPTP counter 100
O=C1c2c(-c3ccc(Br)cc3)noc2CCN1Cc1cn(Cc2cccnc2)nn1	none (no result: Beta cell apopt, Calb FLC, CSC inhib, Mdm2 MdmX PPI)
O=C(CSc1ncnc2ccccc12)NCCc1ccccc1	none
Cc1cc(OC(C)C(=O)NCCCn2ccnc2)c2c(C)c(C)c(=O)oc2c1 (stereo not given)	none
Cc1ccc2nc(C3CCCCC3)c(Cc3ccsc3)n2c1	none (no result: Beta cell apopt, Calb FLC, CSC inhib, Mdm2 MdmX PPI)
